From PubChem BioAssay (NCATS)
Where “and” joins values, the source holds several entries; their conditions need not be identical. Equal entries are not always repeated. Records with an inconclusive call do not appear. The source holds several records for some structures; these can differ, active in one and inactive in another. Calls of active or inactive are those of the source. Calls come from the whole dose curve; as a rule, active = well fitted curve in the direction sought with a large enough effect; inconclusive = small, poorly fitted or top-dose-only effect, or another doubt; inactive = no such curve, though single readings can be large; an effect the other way counts as inactive or inconclusive.

Legend:
[1] = system: MCC-13; assay: qHTS assay to identify novel small-molecules to repurpose for Merkel cell carcinoma treatment (AID 1296009); conditions: MCC and control cell lines, CellTiter-Glo viability, 72 h; series mostly up to 46 µM; note: nearly all actives have a fitted effect of over 60% in size
Summary of the method: (§1)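 Cell viability measured by CellTiter-Glo following 72 hr compound treatment at 37 degree celsius, with NPC and MIPE libraries tested in 8- and 11-point concentration series.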

[2] = system: MCC-26; assay: as above; conditions: MCC and control cell lines, CellTiter-Glo viability, 72 h; series mostly up to 46 µM
Summary of the method: as §1

[3] = system: MKL-1; assay: as above; conditions: MCC and control cell lines, CellTiter-Glo viability, 72 h; series mostly up to 46 µM
Summary of the method: as §1

[4] = system: MKL-2; assay: as above; conditions: MCC and control cell lines, CellTiter-Glo viability, 72 h; series mostly up to 46 µM
Summary of the method: as §1

[5] = system: NIH3T3; assay: as above; conditions: MCC and control cell lines, CellTiter-Glo viability, 72 h; at 44.8 µM (top of the series) unless noted
Summary of the method: as §1

[6] = system: WaGa; assay: as above; conditions: MCC and control cell lines, CellTiter-Glo viability, 72 h; series mostly up to 46 µM
Summary of the method: as §1

[7] = system: C33A; assay: Primary qHTS to identify gynecologic anti-cancer compounds using libraries of approved drugs and bioactive compounds (AID 1345084); conditions: Gynecologic cancer cell panel viability, ATPlite luminescence, 48 h; series mostly up to 57.5 µM; note: nearly all actives have a fitted effect of over 55% in size
Summary of the method: (§2)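 Luminescence from the ATPlite ATP-monitoring reagent indicates viable cell number; lower signal means cytotoxicity. Cells received compound 16 h after seeding and were exposed for 48 h across five concentrations.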

[8] = system: CAOV3; assay: as above; conditions: Gynecologic cancer cell panel viability, ATPlite luminescence, 48 h; series mostly up to 57.5 µM
Summary of the method: as §2

[9] = system: CASKI; assay: as above; conditions: Gynecologic cancer cell panel viability, ATPlite luminescence, 48 h; series mostly up to 57.5 µM
Summary of the method: as §2

[10] = system: Es-2; assay: as above; conditions: Gynecologic cancer cell panel viability, ATPlite luminescence, 48 h; series mostly up to 57.5 µM
Summary of the method: as §2

[11] = system: HeLa; assay: as above; conditions: Gynecologic cancer cell panel viability, ATPlite luminescence, 48 h; series mostly up to 57.5 µM
Summary of the method: as §2

[12] = system: Hek293T; assay: as above; conditions: Gynecologic cancer cell panel viability, ATPlite luminescence, 48 h, control line for the selectivity index; series mostly up to 57.5 µM
Summary of the method: as §2

[13] = system: JEG-3; assay: as above; conditions: Gynecologic cancer cell panel viability, ATPlite luminescence, 48 h; series mostly up to 57.5 µM
Summary of the method: as §2

[14] = system: OV90; assay: as above; conditions: Gynecologic cancer cell panel viability, ATPlite luminescence, 48 h; series mostly up to 57.5 µM
Summary of the method: as §2

[15] = system: PA-1; assay: as above; conditions: Gynecologic cancer cell panel viability, ATPlite luminescence, 48 h; series mostly up to 57.5 µM
Summary of the method: as §2

[16] = system: SKOV3; assay: as above; conditions: Gynecologic cancer cell panel viability, ATPlite luminescence, 48 h; series mostly up to 57.5 µM
Summary of the method: as §2

[17] = system: Tov-21-G; assay: as above; conditions: Gynecologic cancer cell panel viability, ATPlite luminescence, 48 h; series mostly up to 57.5 µM
Summary of the method: as §2

[18] = system: Tov112D; assay: as above; conditions: Gynecologic cancer cell panel viability, ATPlite luminescence, 48 h; series mostly up to 57.5 µM
Summary of the method: as §2

[19] = Drug repurposing screens with cells derived from glioblastoma tumor samples (AID 1345199); conditions: GBM patient neurospheres viability, ATP luminescence, 48 h; note: nearly all actives have a fitted effect of over 40% in size
Summary of the method: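 Primary testing used CD133+ neurospheres from four GBM patients, seven concentrations, 48 h exposure and ATP-based viability; confirmation added three slower-growing patient lines.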

[20] = system: UISO; assay: qHTS assay to identify novel small-molecules to repurpose for Merkel cell carcinoma treatment (AID 1296009); conditions: MCC and control cell lines, CellTiter-Glo viability, 72 h; series mostly up to 46 µM; note: nearly all actives have a fitted effect of over 60% in size
Summary of the method: as §1

[21] = at 20 µM (top of the series), tumour line C
[22] = at 21.2 µM (top of the series), tumour line B
[23] = at 21.2 µM (top of the series), tumour line D
[24] = at 45.9 µM (top of the series), tumour line B
[25] = at 45.9 µM (top of the series), tumour line D
[26] = at 46.1 µM (top of the series), tumour line C
% is set by controls: 0 for no effect and ±100 for the full control effect.

C[C@@H]1CC[C@@]2(OC1)O[C@H]1C[C@H]3[C@@H]4CC[C@H]5C[C@@H](O)CC[C@]5(C)[C@H]4CC(=O)[C@]3(C)[C@H]1[C@@H]2C
inactive: activity change, negative = cytotoxicity [1] -5.49% [at 4.84 µM] | activity change, negative = cytotoxicity [2] 5.06% [at 4.84 µM] | activity change, negative = cytotoxicity [3] 7.37% [at 4.84 µM] | activity change, negative = cytotoxicity [4] 2.92% [at 4.84 µM] | outcome [5] inactive [at 4.96 µM] | activity change, negative = cytotoxicity [6] 17.9% [at 4.84 µM] | activity change, negative = cytotoxicity [7] -0.977% [at 6.55 µM] | activity change, negative = cytotoxicity [8] -7.17% [at 6.55 µM] | activity change, negative = cytotoxicity [9] 7.56% [at 6.55 µM] | activity change, negative = cytotoxicity [10] -0.456% [at 6.55 µM] | activity change, negative = cytotoxicity [11] 1.36% [at 6.55 µM] | activity change, negative = cytotoxicity [12] 7.28% [at 6.55 µM] | activity change, negative = cytotoxicity [13] -0.879% [at 6.55 µM] | activity change, negative = cytotoxicity [14] 12.9% [at 6.55 µM] | activity change, negative = cytotoxicity [15] 9.38% [at 6.55 µM] | activity change, negative = cytotoxicity [16] 8.75% [at 6.55 µM] | activity change, negative = cytotoxicity [17] 5.68% [at 6.55 µM] | activity change, negative = cytotoxicity [18] 10.1% [at 6.55 µM] | activity, negative = cell killing [19, 21] -26.8% | activity, negative = cell killing [19, 22] -15.7% | activity, negative = cell killing [19, 23] -22.8%

NCCNCCNCCNCCN
inactive: activity change, negative = cytotoxicity [1] 6.32% [at 9.22 µM] | activity change, negative = cytotoxicity [2] -6.59% [at 9.22 µM] | activity change, negative = cytotoxicity [3] -8% [at 9.22 µM] | activity change, negative = cytotoxicity [4] -0.706% [at 9.22 µM] | activity change, negative = cytotoxicity [20] 44% [at 9.22 µM] | activity change, negative = cytotoxicity [6] -2.21% [at 9.22 µM] | activity change, negative = cytotoxicity [7] 13.2% [at 11.6 µM] | activity change, negative = cytotoxicity [8] 11.8% [at 11.6 µM] | activity change, negative = cytotoxicity [9] 1.72% [at 11.6 µM] | activity change, negative = cytotoxicity [10] -5.14% [at 11.6 µM] | activity change, negative = cytotoxicity [11] 8.61% [at 11.6 µM] | activity change, negative = cytotoxicity [12] -2.17% [at 11.6 µM] | activity change, negative = cytotoxicity [13] -3.13% [at 11.6 µM] | activity change, negative = cytotoxicity [14] 8.86% [at 11.6 µM] | activity change, negative = cytotoxicity [15] 20.4% [at 11.6 µM] | activity change, negative = cytotoxicity [16] 0% [at 11.6 µM] | activity change, negative = cytotoxicity [17] -0.438% [at 11.6 µM] | activity change, negative = cytotoxicity [18] 0.19% [at 11.6 µM] | activity, negative = cell killing [19, 24] -23.1% | activity, negative = cell killing [19, 25] -12.1% | activity, negative = cell killing [19, 26] 1.79%

O=C1OC(OC(=O)c2cccnc2Nc2cccc(C(F)(F)F)c2)c2ccccc21 (configuration not stated)
inactive: Potency [1] | Potency [2] | Potency [3] | Potency [4] | Potency [20] | Potency [6] | Potency [7] | Potency [8] | Potency [9] | Potency [10] | Potency [11] | Potency [12] | Potency [13] | Potency [14] | Potency [15] | Potency [16] | Potency [17] | Potency [18] | activity, negative = cell killing [19, 24] -18.8% | activity, negative = cell killing [19, 25] 3.71%

CCCCN(CCCC)CCCOC(=O)c1ccc(N)cc1
inactive: Potency [1] | Potency [2] | Potency [3] | Potency [4] | outcome [5] | Potency [20] | Potency [6] | Potency [7] | Potency [9] | Potency [10] | Potency [11] | Potency [12] | Potency [13] | Potency [14] | Potency [15] | Potency [16] | Potency [17] | Potency [18] | activity, negative = cell killing [19, 21] -6.46% | activity, negative = cell killing [19, 22] 6.6% | activity, negative = cell killing [19, 23] -16%

COc1ccc2c(c1)C(=O)N(CCc1ccc(S(=O)(=O)NC(=O)NC3CCCCC3)cc1)C(=O)C2(C)C
inactive: Potency [1] | Potency [2] | Potency [3] | Potency [4] | Potency [20] | Potency [6] | Potency [7] | Potency [8] | Potency [9] | Potency [10] | Potency [11] | Potency [12] | Potency [13] | Potency [14] | Potency [15] | Potency [16] | Potency [17] | Potency [18] | activity, negative = cell killing [19, 21] -4.28% | activity, negative = cell killing [19, 22] -10.5% | activity, negative = cell killing [19, 23] -7.62%

O=C(O)Cc1sc(-c2ccccc2)nc1-c1ccc(Cl)cc1
inactive: Potency [1] | Potency [2] | Potency [3] | Potency [4] | Potency [20] | Potency [6] | Potency [7] | Potency [8] | Potency [9] | Potency [10] | Potency [11] | Potency [12] | Potency [13] | Potency [14] | Potency [15] | Potency [16] | Potency [17] | Potency [18] | activity, negative = cell killing [19, 25] -34% and -7.66% | activity, negative = cell killing ([19]; at 46 µM (top of the series), tumour line A) -38.9% | activity, negative = cell killing [19, 26] -4.36% and -11.1%

N[C@H](C(=O)O)c1ccc(O)cc1
inactive: Potency [1] | Potency [2] | Potency [3] | Potency [4] | Potency [20] | Potency [6] | Potency [7] | Potency [8] | Potency [9] | Potency [10] | Potency [11] | Potency [12] | Potency [13] | Potency [14] | Potency [15] | Potency [16] | Potency [17] | Potency [18]

CCn1cc(C(=O)O)c(=O)c2cnc(N3CCNCC3)nc21
inactive: Potency [1] | Potency [2] | Potency [3] | Potency [4] | outcome [5] | Potency [20] | Potency [6] | Potency [7] | Potency [9] | Potency [10] | Potency [11] | Potency [12] | Potency [13] | Potency [14] | Potency [15] | Potency [16] | Potency [17] | Potency [18] | activity, negative = cell killing [19, 21] -6% | activity, negative = cell killing [19, 22] -11.9% | activity, negative = cell killing [19, 23] -14.4% | activity, negative = cell killing ([19]; at 21.3 µM (top of the series), tumour line A) -22%

O=C(O)COc1nn(Cc2ccccc2)c2ccccc12
inactive: Potency [1] | Potency [2] | Potency [3] | Potency [4] | Potency [20] | Potency [6] | Potency [7] | Potency [8] | Potency [9] | Potency [10] | Potency [11] | Potency [12] | Potency [13] | Potency [14] | Potency [15] | Potency [16] | Potency [17] | Potency [18] | activity, negative = cell killing [19, 24] 0.429% | activity, negative = cell killing [19, 25] -3.69% | activity, negative = cell killing [19, 26] -16.4%

CCCCCCCCCCCCOS(=O)(=O)O
inactive: Potency [1] | Potency [2] | Potency [3] | Potency [4] | outcome [5] | Potency [20] | Potency [6] | Potency [7] | Potency [9] | Potency [10] | Potency [11] | Potency [12] | Potency [13] | Potency [14] | Potency [15] | Potency [16] | Potency [17] | Potency [18] | activity, negative = cell killing [19, 24] -29.7% | activity, negative = cell killing [19, 25] 0.019% | activity, negative = cell killing [19, 26] -0.178%

c1ccc2c(CC3=NCCN3)cccc2c1
inactive: Potency [1] | Potency [2] | Potency [3] | Potency [4] | Potency [20] | Potency [6] | Potency [7] | Potency [8] | Potency [9] | Potency [10] | Potency [11] | Potency [12] | Potency [13] | Potency [14] | Potency [15] | Potency [16] | Potency [17] | Potency [18] | activity, negative = cell killing [19, 25] -11.3% and -15.4% | activity, negative = cell killing [19, 26] -1.52% and -0.846% and -3.97%
